An excerpt weighted towards active compounds, which were near 12% of everything screened.
Sfp inh: inhibitors of Bacillus subtilis Sfp phosphopantetheinyl transferase; Q9F4F7; Biochemical Sfp PPTase activity, qHTS; Potency, µM, for inactives: largest response in the series, negative = inhibition, most hits filed as inhibitors; 310,000 compounds, 3.5% hits; AID 1490;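 also: the enzyme is Sfp with the accession as filed and its product quenches rhodamine fluorescence; 0% = enzyme reaction without inhibitor and -100% = no enzyme wells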
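Buffer: 50 mM Hepes-Na pH 7.6, 10 mM MgCl2, 0.01% Nonidet P-40, 0.01% BSA. Enzyme 15 nM, pre-exposed to compound 15 min; substrates then added and fluorescence change tracked over 30 min.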
HP1b binding inh: HP1-beta chromodomain-methylated histone interaction inhibition. P83916. AlphaScreen HP1-beta / biotin-H3K9me3 peptide binding. Potency, µM (highest dose often 114 µM), inactives show top-dose activity change, negative = inhibition, usual class: inhibitors. 390,000 compounds, 0.56% hits. AID 540317; also: nearly all actives have a fitted effect of over 70% in size
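AlphaScreen: HP1-beta (50 nM) preformed 30 min with biotin-H3(1-18)K9me3 peptide (50 nM) in PBS pH 7.4, 0.01% Tween-20. Compound added for 30 min at RT, then streptavidin donor/nickel chelate acceptor beads (10 ug/mL) for 30 min.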
BAZ2B inh: BAZ2B (human) inhibition; Q9UIF8; AlphaScreen BAZ2B-H3K14Ac peptide displacement; Potency, µM (titrated, usually from 114 µM), for the others: top-dose activity change, negative = inhibition, actives largely listed as inhibitors; 360,000 compounds, 4.4% hits; AID 504333; also: % is scaled to controls: 0 for no effect and ±100 for the full control effect; nearly all actives have a fitted effect of over 60% in size
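AlphaScreen luminescence quantifies BAZ2B engagement of H3K14Ac peptide; the protein and biotinylated peptide are both at 50 nM final, buffer PBS pH 7.4 with 0.01% Tween-20, all steps at room temperature.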
PLK1 PBD inh: PLK1 (human) polo-box domain binding inhibition; Plk1 PBD binding of FITC phosphopeptide, fluorescence polarization; 360,000 compounds, 2.8% hits; P53350; Potency, µM, without a hit: max response, negative = inhibition, actives largely listed as inhibitors; also: series mostly up to about 57 µM; % is scaled to controls: 0 for no effect and ±100 for the full control effect; nearly all actives have a fitted effect of over 65% in size
JMJD2A Tudor: blocks the human JMJD2A Tudor domain; AlphaScreen JMJD2A-Tudor / H3K4me3 peptide binding; Potency, µM (series often up to 114 µM), for the others: at the highest dose activity change, negative = inhibition, hits mostly inhibitors; 390,000 compounds, 4.4% hits; AID 504339; also: % is scaled to controls: 0 for no effect and ±100 for the full control effect; nearly all actives have a fitted effect of over 50% in size
G9a inh: blocks human histone lysine methyltransferase G9a; 350,000 compounds, 8.8% hits; Potency, µM (doses to about 102 µM), for inactives: at the top dose activity, negative = inhibition, usual class: inhibitors; G9a H3K9 monomethylation, AlphaScreen, 2 h; Q96KQ7; also: % is scaled to controls: 0 for no effect and ±100 for the full control effect; nearly all actives have a fitted effect of over 75% in size
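Using a bead-based AlphaScreen, monomethylated H3K9 product from 2 h room-temperature reactions (G9a 20 nM, peptide 500 nM, SAM 20 uM) was detected with 0.5 ug/mL rabbit anti-H3K9me1 antibody.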
Active calls of the source: *; ? = inconclusive; . = no result given; [ ] = another dose, or the depositor's remark. Calls follow the shape of the dose curve; as a rule, active = well fitted curve in the direction sought with a large enough effect; inconclusive = small, poorly fitted or top-dose-only effect, or another doubt; inactive = no such curve, though single readings can be large; an effect the other way counts as inactive or inconclusive. Potency is read from the fitted curve at half-maximal effect.

SMILES	Sfp inh	HP1b binding inh	BAZ2B inh	PLK1 PBD inh	JMJD2A Tudor	G9a inh
CC1(C)Cc2c(sc3nc(=S)[nH]c(N)c23)CO1	25µM*	.	-12%	.	.	.
CCOc1cc(C2C(C#N)=C(N)OC(C)=C2C(C)=O)cc(Br)c1O (stereo not given)	7%	-17%	?	24µM*	89µM*	?
COc1ccc(NC(=O)c2c(NC(=O)c3cccc(C)c3)sc3c2CCC3)cc1	.	54%	3%	.	12%	-18%[59 µM]
CC(=O)Nc1ccc(S(=O)(=O)N2CCCN(S(=O)(=O)c3ccc4c(c3)OCCO4)CC2)cc1	.	.	.	.	-14%	.
CNCc1cn2cc(Cl)ccc2n1	-3%	18%	6%	27µM*	-32%	-11%
Cc1cc(C)c2c(n1)SCCN2C(=O)Nc1ccc(C(=O)Nc2cc(Cl)ccc2C)cc1	.	40%	3%	.	-2%	?
Cc1ccccc1NC(=O)CN1C(=O)c2ccccc2C1=O	-4%	22%	3%	-4%	0%	.
CCOn1c(=O)c(-c2ccc(Cl)cc2)[n+]([O-])c2ccccc21	-2%	-8%	39%	21µM*	?	-22%
O=C(NCCc1ccccc1)c1ccc2c(c1)OCCCO2	-14%	7%	-38%	-20%	-13%	32µM*
CS(=O)(=O)C1=NSC2=NC(=O)/C(=C\c3ccc(OC(=O)c4ccco4)c(Br)c3)C(=N)N21	-17%	-5%[57 µM]	56µM*	24µM*	?	20µM*
CC[C@H](C)Cc1cn([C@@H](CCCN=C(N)N)C(=O)NCCCCCCCCCCC(=O)N2CCNCC2)nn1	.	24%	11%	-17%	-23%	6%[2.33 µM]
CCN1CCN(c2ncc3c(n2)CCN(Cc2sccc2C)C3)CC1	.	21%	?	.	?	18µM*
O=C(CN1C(=O)c2ccccc2S1(=O)=O)NC(Nc1ccccc1F)C(Cl)(Cl)Cl (stereo not given)	18%	-14%	15%	-6%	-23%	-29%
COc1cc(C2N(c3ccccc3)CCN2c2ccccc2)cc(OC)c1OC	-20%	-6%	?	-2%	?	?
COC(=O)c1ccccc1NC(=S)NC(NC(=O)c1ccco1)C(Cl)(Cl)Cl (stereo not given)	-3%	-5%	-3%	-26%	-32%	2.2µM*
N#Cc1c(NC(=O)CSc2ncnc3sccc23)oc(-c2ccco2)c1-c1ccco1	?	?	45µM*	?	79µM*	?
COc1cccc(NC2C=CS(=O)(=O)C2)c1 (stereo not given)	15%	21%	8%	5%	-13%	-1%[59 µM]
Cc1cc(-n2c(C)cc(C(=O)COc3ccc4ccc(=O)oc4c3)c2C)no1	-15%	7%	-30%	-10%	-19%	57%[12.7 µM]
CCCCN1CCCC1C(=O)Nc1c(C)cc(C)cc1C (stereo not given)	-15%	.	.	.	.	-11%[12.7 µM]
Cc1ccc(CNC(=O)CCS(=O)(=O)c2ccc(Br)cc2)cc1	22%	7.1µM*	?	17µM*	18µM*	8.9µM*
C/C(=N\NC(=S)NC1CCCCC1)c1ccc(Cl)c(Cl)c1	34%	34%	-12%	0%	-25%	37%[59 µM]
CS(=O)(=O)N1CCc2cc(-c3csc(NC(=O)Cc4ccccc4)n3)ccc21	12%	13%	-15%	-4%	-24%	14µM*
COCCNC(=O)COc1cccc(Oc2ccccc2)c1	-2%	12%	-6%	-14%	-10%	-1%[12.7 µM]
Cc1c(C(=O)O)sc2nc(CSc3ncc(C(F)(F)F)cc3Cl)[nH]c(=O)c12	-8%	?	50µM*	-29%	50µM*	8%[59 µM]
CCC1CCCCN1c1nc(-c2cccc(OC)c2O)nc2ccccc12 (stereo not given)	-8%	-25%	?	-3%	?	40µM*
O=C(CCN1C(=O)/C(=C\c2ccco2)SC1=S)Nc1ccc(C(=O)O)c(O)c1	45µM*	?	35µM*	?	56µM*	?
COC(=O)/C(=C/Nc1ccc(O)cc1)[N+](=O)[O-]	-20%	10%	-5%	-4%	?	2µM*
